# Experimental data as given in the supplement of paper PMC11383364.
# ± gives the standard deviation of the averaged measurements.
# Tested on: SUM149
# Experiment: percent difference in area under dose-response curve of relative cell number, RPMI vs HPLM; higher = drug relatively more effective in HPLM than RPMI (negative = less effective in HPLM)
# Settings: treatment time: 72 h; dose range: 10-point, 1 nM to 20 µM; media compared: RPMI vs HPLM
row,Structure (SMILES),percent difference in area under dose-response curve [%]
1,NC(=O)Nc1sc(-c2ccc(F)cc2)cc1C(N)=O,6.37
2,CCNC(=O)c1noc(-c2cc(Cl)c(O)cc2O)c1-c1ccc(OC)cc1,-12.2
3,Cc1cnc(NC(=O)Nc2cc(Br)c(C)cc2OC[C@@H]2CNCCO2)cn1,1.27
4,Cn1cc(C2=C(c3ccc(Cl)cc3Cl)C(=O)NC2=O)c2ccccc21,-0.391
5,COc1ccc(COc2cc3oc(=O)c4cc(C(C)O)ccc4c3cc2OC)cc1 (centres undefined) [Palomid_529],-0.0774
6,C=CCn1c(=O)c2cnc(Nc3ccc(N4CCN(C)CC4)cc3)nc2n1-c1cccc(C(C)(C)O)n1,0.0373
7,Nc1ccc(C(=O)Nc2cccc(-c3nc(N4CCOCC4)c4oc5ncccc5c4n3)c2)cn1,7.67
8,c1ccc(Cn2nnc3c(Sc4nc5ccccc5o4)ncnc32)cc1,0.823
9,Nc1ccn([C@@H]2O[C@H](CO)[C@@H](O)C2(F)F)c(=O)n1 [Gemcitabine],-24.6 ± 5.4
10,O=C(O[C@@H]1Cc2c(O)cc(O)cc2O[C@@H]1c1cc(O)c(O)c(O)c1)c1cc(O)c(O)c(O)c1 [_Epigallocatechin_gallate],3.46
11,Cc1ccc(F)c(NC(=O)Nc2ccc(-c3cccc4[nH]nc(N)c34)cc2)c1 [Linifanib],0.938
12,Cc1[nH]c(/C=C2\C(=O)Nc3ccc(S(=O)(=O)Cc4c(Cl)cccc4Cl)cc32)c(C)c1C(=O)N1CCC[C@@H]1CN1CCCC1,-10.1
13,CS(=O)(=O)CCNCc1ccc(-c2ccc3ncnc(Nc4ccc(OCc5cccc(F)c5)c(Cl)c4)c3c2)o1 [Lapatinib],-5.33
14,C[C@]1(O)C[C@@H](c2nc(-c3ccc4ccc(-c5ccccc5)nc4c3)c3c(N)nccn32)C1 [Linsitinib],1.93
15,COc1cccc2c1C(=O)c1c(O)c3c(c(O)c1C2=O)C[C@@](O)(C(=O)CO)C[C@@H]3O[C@H]1C[C@H](N)[C@H](O)[C@H](C)O1 [Doxorubicin],-24.4
16,Nc1ncn([C@H]2C[C@H](O)[C@@H](CO)O2)c(=O)n1 [Decitabine],-25.4
17,C=CS(=O)(=O)NC1CCN(C(=O)CNc2cc(I)c(Cl)cc2OC)CC1 [KRas_G12C_inhibitor_9],-1.74

row,Structure (SMILES),percent difference in area under dose-response curve [%]
1,O=c1cc(N2CCOCC2)oc2c(-c3cccc4c3sc3ccccc34)cccc12,-2.53
2,Nc1nc(=S)c2[nH]cnc2[nH]1 [6_Thioguanine],-37.9
3,CN1CCC(CNc2ccc3ncc(-c4cccc(OC(F)(F)F)c4)n3n2)CC1 [SGI1776_free_base],-10.5
4,COc1cc(F)c(F)c(Nc2ccc(I)cc2F)c1NS(=O)(=O)C1(C[C@H](O)CO)CC1 [Refametinib],-9.94
5,Nc1nc(Nc2ccc(S(N)(=O)=O)cc2)nn1C(=O)c1c(F)cccc1F,-1.01
6,CN1CCN(c2nc(C3=C(c4c[nH]c5ccccc45)C(=O)NC3=O)c3ccccc3n2)CC1 [Sotrastaurin],9.13
7,CC1=C(/C=C/C(C)=C/C=C/C(C)=C\C(=O)O)C(C)(C)CCC1 [Isotretinoin],-4.74
8,CC(C)c1cc(C(C)C)c(CC(=O)NS(=O)(=O)Oc2c(C(C)C)cccc2C(C)C)c(C(C)C)c1 [Avasimibe],-0.523
9,Cc1[nH]c(/C=C2\C(=O)Nc3ccc(S(=O)(=O)N(C)c4cccc(Cl)c4)cc32)c(C)c1C(=O)N1CCN(C)CC1,-9.77
10,CN(NC(=O)CC(=O)NN(C)C(=S)c1ccccc1)C(=S)c1ccccc1 [Elesclomol],-21.3 ± 1.7
11,CC(C)NCCCn1c(Sc2cc3c(cc2I)OCO3)nc2c(N)ncnc21,-28.4
12,CN1CCN(c2ccc(OC(F)(F)F)c(Nc3ncc4c(n3)-c3c(c(C(N)=O)nn3CCO)CC4)c2)CC1,-12.8
13,Cc1nc(=O)c2cc(CN(C)c3ccc(C(=O)N[C@@H](CCC(=O)O)C(=O)O)s3)ccc2[nH]1 [Raltitrexed],0.127 ± 13
14,Cc1c(C(=O)Nc2ccc(N3C[C@@H](C)O[C@@H](C)C3)nc2)cccc1-c1ccc(OC(F)(F)F)cc1,-7
15,O=C1[C@H](CC[C@H](O)c2ccc(F)cc2)[C@@H](c2ccc(O)cc2)N1c1ccc(F)cc1 [Ezetimibe],-5.77
16,Nc1ncn([C@@H]2O[C@H](CO)[C@@H](O)[C@H]2O)c(=O)n1 [Azacitidine],-13.8
17,Cc1ccc(-n2nc(C(C)(C)C)cc2NC(=O)Nc2ccc(OCCN3CCOCC3)c3ccccc23)cc1,-3.95
